Test results as given in the supplement of paper PMC11732987, “Enantioselective OTUD7B fragment discovery through chemoproteomics screening and high-throughput optimisation” (Communications Chemistry, 2025).

Legend:
Experiment in all cases: log2 ratio of Biotin-Ahx-Ub-VS probe labelling (fragment/DMSO); higher = less target engagement (more negative = stronger competition), active = hit call of the paper (q ≤ 0.05, log2 ratio ≤ -1)
Details in all cases: compound concentration: 200 uM; treatment time: 3 h
[1] = molecular target: T1, USP19 (UniProt O94966)
T1 sequence (whole entry): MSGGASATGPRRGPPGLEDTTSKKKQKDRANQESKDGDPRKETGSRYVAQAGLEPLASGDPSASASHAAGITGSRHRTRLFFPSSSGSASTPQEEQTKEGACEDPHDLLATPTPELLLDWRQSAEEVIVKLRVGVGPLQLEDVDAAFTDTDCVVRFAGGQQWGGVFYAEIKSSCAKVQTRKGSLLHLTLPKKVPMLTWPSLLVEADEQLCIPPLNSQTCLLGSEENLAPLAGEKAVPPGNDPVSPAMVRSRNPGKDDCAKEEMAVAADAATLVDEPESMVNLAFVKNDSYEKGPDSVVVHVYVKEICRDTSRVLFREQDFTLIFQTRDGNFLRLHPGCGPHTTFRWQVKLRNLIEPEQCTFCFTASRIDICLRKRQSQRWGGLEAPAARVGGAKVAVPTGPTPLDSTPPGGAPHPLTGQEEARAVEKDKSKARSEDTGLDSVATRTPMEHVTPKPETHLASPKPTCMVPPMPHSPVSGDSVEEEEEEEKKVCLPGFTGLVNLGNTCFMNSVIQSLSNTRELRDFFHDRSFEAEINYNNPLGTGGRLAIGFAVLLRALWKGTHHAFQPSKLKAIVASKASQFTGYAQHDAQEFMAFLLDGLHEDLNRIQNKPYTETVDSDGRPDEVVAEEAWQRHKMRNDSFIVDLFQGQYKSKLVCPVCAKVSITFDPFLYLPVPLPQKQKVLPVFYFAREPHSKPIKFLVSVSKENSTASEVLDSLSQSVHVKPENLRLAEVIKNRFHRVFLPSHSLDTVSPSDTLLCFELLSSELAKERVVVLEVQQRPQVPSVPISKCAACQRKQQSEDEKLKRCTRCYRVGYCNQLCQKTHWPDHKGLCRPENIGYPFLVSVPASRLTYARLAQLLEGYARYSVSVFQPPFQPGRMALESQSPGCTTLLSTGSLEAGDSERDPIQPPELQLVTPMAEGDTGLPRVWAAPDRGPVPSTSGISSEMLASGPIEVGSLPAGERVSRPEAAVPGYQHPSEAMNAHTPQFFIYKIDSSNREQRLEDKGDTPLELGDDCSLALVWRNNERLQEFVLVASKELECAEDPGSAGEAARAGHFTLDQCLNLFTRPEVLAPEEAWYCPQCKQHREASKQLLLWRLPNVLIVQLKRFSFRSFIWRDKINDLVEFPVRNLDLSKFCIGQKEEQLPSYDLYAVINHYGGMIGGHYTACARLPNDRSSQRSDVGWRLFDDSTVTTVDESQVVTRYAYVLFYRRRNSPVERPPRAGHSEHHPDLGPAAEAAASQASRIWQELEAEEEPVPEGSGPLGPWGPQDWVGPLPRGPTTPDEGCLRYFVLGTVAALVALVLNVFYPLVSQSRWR
In short: (§1)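 HEK293T lysate, 495 µg per sample in Tris/CHAPS/IGEPAL buffer with protease inhibitors, was treated in triplicate with fragment at 200 µM or vehicle for 3 h and then with Biotin-Ahx-Ub-VS at 0.5 µM final for 1 h. Labelled DUBs were NeutrAvidin-enriched, digested with LysC and trypsin, and run by diaPASEF LC-MS/MS. Spectronaut label-free quantities were global-median-normalised, and values are average log2 fragment/vehicle ratios by unpaired t-test on proteins with ≥2 unique peptides.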

[2] = molecular target: T2, USP22 (UniProt Q9UPT9)
T2 sequence (whole entry): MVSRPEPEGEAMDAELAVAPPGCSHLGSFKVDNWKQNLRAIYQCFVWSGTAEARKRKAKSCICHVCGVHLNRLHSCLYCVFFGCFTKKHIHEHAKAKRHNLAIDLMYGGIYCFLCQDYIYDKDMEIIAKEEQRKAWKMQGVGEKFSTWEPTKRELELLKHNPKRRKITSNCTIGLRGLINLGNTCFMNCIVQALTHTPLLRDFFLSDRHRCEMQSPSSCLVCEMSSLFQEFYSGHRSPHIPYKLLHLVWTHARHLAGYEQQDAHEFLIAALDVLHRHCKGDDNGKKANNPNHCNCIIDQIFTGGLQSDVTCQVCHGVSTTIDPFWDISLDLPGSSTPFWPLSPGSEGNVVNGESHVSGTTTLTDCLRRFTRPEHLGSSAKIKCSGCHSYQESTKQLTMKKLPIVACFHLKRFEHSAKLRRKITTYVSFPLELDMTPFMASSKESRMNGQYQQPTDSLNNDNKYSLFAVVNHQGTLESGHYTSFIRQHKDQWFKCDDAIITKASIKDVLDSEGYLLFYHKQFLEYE
In short: as §1

[3] = molecular target: USP24 (UniProt Q9UPU5)
In short: as §1

[4] = molecular target: T3, USP25 (UniProt Q9UHP3)
T3 sequence (whole entry): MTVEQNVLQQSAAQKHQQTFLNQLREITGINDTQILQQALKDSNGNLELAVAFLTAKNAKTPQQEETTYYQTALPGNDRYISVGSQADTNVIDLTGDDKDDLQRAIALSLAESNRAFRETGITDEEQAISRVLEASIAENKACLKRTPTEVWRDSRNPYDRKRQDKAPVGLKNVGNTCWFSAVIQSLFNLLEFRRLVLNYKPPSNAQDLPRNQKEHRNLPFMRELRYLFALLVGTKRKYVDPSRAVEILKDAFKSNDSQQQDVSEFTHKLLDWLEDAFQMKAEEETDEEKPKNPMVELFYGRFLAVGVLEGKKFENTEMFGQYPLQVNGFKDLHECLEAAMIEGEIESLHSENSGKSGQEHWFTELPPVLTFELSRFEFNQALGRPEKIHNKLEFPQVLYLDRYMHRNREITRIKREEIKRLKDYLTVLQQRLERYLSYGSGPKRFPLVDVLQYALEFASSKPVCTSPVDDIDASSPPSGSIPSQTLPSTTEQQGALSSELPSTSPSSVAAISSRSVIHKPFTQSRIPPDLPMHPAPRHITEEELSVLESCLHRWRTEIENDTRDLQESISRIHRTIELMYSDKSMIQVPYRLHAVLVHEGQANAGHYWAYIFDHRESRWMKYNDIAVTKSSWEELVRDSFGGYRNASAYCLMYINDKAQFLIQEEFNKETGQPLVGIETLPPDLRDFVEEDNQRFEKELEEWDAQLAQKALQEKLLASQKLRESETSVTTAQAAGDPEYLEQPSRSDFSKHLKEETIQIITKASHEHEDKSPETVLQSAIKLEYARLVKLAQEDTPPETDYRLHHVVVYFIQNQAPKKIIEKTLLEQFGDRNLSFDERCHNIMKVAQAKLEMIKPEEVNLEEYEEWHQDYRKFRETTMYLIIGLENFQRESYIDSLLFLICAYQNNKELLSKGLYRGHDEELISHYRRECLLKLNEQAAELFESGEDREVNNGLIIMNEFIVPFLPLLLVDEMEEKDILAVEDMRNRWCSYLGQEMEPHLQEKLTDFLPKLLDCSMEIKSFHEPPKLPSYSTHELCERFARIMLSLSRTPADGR
In short: as §1

[5] = molecular target: T4, USP28 (UniProt Q96RU2)
T4 sequence (whole entry): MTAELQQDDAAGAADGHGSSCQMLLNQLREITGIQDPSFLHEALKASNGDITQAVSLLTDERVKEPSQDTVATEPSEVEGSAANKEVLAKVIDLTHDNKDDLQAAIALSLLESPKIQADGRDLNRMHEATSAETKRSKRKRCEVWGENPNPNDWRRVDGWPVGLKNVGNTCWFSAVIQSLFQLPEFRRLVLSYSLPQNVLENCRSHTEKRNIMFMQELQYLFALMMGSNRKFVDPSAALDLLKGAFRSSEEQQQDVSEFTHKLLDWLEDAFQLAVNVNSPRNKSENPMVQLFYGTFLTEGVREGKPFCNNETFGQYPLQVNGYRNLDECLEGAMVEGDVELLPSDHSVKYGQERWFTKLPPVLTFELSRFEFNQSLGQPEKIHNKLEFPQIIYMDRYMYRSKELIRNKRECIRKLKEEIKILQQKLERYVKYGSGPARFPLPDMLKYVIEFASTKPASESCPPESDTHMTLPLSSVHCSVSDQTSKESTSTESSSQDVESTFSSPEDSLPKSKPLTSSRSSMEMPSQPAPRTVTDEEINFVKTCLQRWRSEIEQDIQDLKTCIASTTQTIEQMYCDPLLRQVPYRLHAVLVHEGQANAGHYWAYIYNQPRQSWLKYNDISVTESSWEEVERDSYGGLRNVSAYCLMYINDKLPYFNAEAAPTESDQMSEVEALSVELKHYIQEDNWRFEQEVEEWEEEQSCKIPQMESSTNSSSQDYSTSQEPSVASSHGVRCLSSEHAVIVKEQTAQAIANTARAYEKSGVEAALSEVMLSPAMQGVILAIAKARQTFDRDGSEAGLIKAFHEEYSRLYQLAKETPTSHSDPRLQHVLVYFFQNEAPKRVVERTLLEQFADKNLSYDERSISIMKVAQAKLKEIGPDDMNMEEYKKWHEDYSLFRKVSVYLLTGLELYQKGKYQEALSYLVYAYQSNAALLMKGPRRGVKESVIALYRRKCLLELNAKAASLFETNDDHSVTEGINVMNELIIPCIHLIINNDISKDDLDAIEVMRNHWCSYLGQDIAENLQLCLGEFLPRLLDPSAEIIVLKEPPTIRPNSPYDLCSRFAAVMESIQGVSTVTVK
In short: as §1

Measured: log2 ratio of Biotin-Ahx-Ub-VS probe labelling

Chain of USP24 (Q9UPU5 whole entry): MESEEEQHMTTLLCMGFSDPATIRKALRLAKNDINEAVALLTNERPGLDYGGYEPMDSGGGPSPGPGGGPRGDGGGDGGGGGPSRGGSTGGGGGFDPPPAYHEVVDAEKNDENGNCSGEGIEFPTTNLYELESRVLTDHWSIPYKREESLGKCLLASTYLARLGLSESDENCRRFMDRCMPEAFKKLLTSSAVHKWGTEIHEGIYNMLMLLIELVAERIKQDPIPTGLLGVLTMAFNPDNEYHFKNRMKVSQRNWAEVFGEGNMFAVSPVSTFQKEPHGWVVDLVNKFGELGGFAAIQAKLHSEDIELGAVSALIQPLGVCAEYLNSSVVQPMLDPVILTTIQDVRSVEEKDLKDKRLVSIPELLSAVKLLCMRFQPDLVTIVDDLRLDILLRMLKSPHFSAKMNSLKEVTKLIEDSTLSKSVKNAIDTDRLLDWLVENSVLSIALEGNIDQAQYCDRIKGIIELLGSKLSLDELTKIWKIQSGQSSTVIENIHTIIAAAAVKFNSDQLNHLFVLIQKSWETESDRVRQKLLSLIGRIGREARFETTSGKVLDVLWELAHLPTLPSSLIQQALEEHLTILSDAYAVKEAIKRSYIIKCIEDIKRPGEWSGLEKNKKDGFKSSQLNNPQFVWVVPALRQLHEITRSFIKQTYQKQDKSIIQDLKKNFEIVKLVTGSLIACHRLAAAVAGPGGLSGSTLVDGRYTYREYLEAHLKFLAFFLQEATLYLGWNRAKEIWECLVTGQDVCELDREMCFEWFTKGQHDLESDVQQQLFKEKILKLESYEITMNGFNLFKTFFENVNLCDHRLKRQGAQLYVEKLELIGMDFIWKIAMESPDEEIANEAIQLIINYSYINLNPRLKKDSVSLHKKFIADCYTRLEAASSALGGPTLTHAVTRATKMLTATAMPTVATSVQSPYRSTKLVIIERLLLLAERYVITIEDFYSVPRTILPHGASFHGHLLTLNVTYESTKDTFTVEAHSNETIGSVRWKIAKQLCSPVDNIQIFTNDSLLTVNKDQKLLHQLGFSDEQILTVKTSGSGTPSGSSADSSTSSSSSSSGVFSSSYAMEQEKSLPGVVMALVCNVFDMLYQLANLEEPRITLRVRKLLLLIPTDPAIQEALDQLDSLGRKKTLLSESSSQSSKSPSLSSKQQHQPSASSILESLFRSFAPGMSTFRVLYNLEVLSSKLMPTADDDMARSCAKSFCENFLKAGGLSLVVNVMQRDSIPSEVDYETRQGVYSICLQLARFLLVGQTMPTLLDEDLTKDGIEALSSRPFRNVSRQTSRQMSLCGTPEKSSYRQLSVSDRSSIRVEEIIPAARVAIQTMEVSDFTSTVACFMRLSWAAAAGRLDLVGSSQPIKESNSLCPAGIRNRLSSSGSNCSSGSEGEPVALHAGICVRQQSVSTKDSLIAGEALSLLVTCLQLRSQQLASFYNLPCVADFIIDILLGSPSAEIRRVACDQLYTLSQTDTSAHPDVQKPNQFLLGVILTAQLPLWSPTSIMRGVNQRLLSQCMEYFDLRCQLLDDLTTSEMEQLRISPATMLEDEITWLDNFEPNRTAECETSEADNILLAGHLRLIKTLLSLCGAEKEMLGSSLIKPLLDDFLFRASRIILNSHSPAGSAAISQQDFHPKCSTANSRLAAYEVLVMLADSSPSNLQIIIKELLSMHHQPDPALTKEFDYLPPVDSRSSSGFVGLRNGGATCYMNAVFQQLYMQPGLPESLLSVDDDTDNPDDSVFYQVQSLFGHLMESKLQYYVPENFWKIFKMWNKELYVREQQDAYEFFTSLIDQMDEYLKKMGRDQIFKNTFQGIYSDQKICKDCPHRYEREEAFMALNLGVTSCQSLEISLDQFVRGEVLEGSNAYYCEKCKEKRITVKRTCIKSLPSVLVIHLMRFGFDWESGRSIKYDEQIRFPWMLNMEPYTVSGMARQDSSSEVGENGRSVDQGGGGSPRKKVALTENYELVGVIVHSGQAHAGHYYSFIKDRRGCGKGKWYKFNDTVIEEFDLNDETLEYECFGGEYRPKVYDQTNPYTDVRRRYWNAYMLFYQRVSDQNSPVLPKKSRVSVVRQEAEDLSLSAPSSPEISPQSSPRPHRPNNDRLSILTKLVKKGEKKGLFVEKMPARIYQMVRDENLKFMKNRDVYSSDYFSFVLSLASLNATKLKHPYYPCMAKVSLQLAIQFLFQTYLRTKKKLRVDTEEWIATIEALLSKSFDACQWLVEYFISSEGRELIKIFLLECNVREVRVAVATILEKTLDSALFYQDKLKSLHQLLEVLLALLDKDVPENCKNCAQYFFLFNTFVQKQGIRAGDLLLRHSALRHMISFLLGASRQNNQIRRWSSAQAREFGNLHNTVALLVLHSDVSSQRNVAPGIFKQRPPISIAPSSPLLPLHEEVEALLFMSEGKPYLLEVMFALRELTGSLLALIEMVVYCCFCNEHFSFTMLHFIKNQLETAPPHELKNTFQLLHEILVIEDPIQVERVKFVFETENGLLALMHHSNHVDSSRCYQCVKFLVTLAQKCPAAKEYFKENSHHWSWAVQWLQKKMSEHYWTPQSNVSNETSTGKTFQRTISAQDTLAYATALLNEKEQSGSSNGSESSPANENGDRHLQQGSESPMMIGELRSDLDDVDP

Cc1ccc(CC(CO)CNC(=O)CCl)cc1 (stereo not given)
inactive: [1] -0.487 | [2] -0.0764 | [3] -0.554 | [4] -0.531 | [5] -0.597
